# Measurements published in PubChem BioAssay (Tox21).
# Values without a mark were called inactive. Records with an inconclusive call do not appear. A call without a number means that no potency is given here. Activity calls are given as the source filed them. Unless noted, calls follow the shape of the full dose curve.
# Assays:
# [1] = Nuclear factor erythroid 2-related factor 2/antioxidant responsive element (Nrf2/ARE) small molecule agonists: luciferase reporter gene qHTS assay in human keratinocytes (AID 1919969); also: nearly all actives have a fitted effect of over 35% in size; also: potency is read from the fitted curve at half-maximal effect
# [2] = target: Gonadotropin-releasing hormone receptor (Homo sapiens) (UniProt P30968); test: Human gonadotropin-releasing hormone receptor (GnRHR) small molecule agonists, calcium flux assay in GnRHR-HEK293 cells (AID 1920063); also: nearly all actives have a fitted effect of over 35% in size
# Chain of Gonadotropin-releasing hormone receptor (Homo sapiens) (P30968 whole entry, looked up): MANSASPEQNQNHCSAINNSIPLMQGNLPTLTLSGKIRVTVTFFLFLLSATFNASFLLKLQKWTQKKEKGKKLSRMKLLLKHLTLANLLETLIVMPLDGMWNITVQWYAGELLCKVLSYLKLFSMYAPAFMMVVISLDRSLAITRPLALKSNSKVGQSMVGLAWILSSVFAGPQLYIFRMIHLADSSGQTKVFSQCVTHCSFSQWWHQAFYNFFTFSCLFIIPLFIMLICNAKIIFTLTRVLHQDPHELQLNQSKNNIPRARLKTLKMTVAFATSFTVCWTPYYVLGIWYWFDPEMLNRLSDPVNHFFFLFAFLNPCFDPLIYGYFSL
# In short: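 Fluorescence kinetics (480 nm excitation, 540 nm emission; 3 min, 1 s steps) report calcium mobilisation in human GnRHR-HEK293 cells in agonist mode. Dye incubation: 1 h, 37 C.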
# [3] = target: KiSS-1 receptor (Homo sapiens) (UniProt Q969F8); test: Human kisspeptin (KISS1R) small molecule agonists, calcium flux assay in KISS1R-HEK293 cells (AID 1920064; active = well fitted activation curve with a large enough effect in the repeat runs)
# Chain of KiSS-1 receptor (Homo sapiens) (Q969F8 whole entry, looked up): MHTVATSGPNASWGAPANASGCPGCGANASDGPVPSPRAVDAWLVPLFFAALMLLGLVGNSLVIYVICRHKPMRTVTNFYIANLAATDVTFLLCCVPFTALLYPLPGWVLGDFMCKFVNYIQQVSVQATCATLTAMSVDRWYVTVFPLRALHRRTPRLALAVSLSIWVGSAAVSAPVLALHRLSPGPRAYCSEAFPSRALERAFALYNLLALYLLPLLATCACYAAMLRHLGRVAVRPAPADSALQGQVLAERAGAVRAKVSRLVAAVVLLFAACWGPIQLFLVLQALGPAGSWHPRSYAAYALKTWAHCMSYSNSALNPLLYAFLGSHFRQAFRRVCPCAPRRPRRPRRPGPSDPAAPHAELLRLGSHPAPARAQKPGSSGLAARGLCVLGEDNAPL
# In short: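 Measures KISS1R agonism through calcium-sensitive dye fluorescence in stably transfected HEK293 cells, read for 3 min after pin-tool compound delivery; 15-point titrations in triplicate.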
# [4] = G protein-coupled receptor (GPCR) small molecule agonists, calcium flux assay: HEK293 wild type cell line counter screen (AID 1920065)
# In short: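 Readout: fluorescence at 480 nm excitation/540 nm emission, sampled at 1 s intervals for 3 min. Cells had been cultured 18 h, then dye-loaded 1 h at 37 C before compound or ATP addition.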
# [5] = p53 small molecule agonists, cell-based qHTS assay with rat liver microsomes: qHTS cell viability counter screen (AID 1963580); also: nearly all actives have a fitted effect of over 45% in size
# In short: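 HCT-116 p53RE-bla, 4,000 cells/well, 5 h pre-incubation; cpd + rat liver microsomes 0.5 mg/mL + NADPH 0.5 mg/mL (final); 16 h, 37 C; CellTiter-Glo, 30 min RT; luminescence.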
# [6] = p53 small molecule agonists, cell-based qHTS assay: qHTS cell viability counter screen (AID 1963581); also: nearly all actives have a fitted effect of over 45% in size; also: potency is read from the fitted curve at half-maximal effect
# In short: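 In the same plates used for the p53 bla reporter, HCT-116 cells given compounds for 16 h at 37 C received CellTiter-Glo; luminescence was recorded 30 min later at room temperature.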
# [7] = cAMP Responsive Elements (CRE) small molecule agonists, cell-based qHTS assay (AID 1963590)
# In short: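 Cell line: CRE-bla HEK 293T; medium DMEM/10% dialyzed FBS/0.1 mM NEAA/1 mM pyruvate/25 mM HEPES; 3 h compound exposure; beta-lactamase FRET readout after 2 h substrate loading at RT.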
# [8] = cAMP Responsive Elements (CRE) small molecule antagonists, cell-based qHTS assay (AID 1963591; active = well fitted inhibition curve with a large enough effect in the signal ratio in the repeat runs, not every such curve was filed as active; the % refers to the signal ratio; also: potency is read from the fitted curve at half-maximal effect)
# In short: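 Inhibition of NKH477-driven (0.25 uM final) CRE-beta-lactamase signal in HEK293T cells, 3 h compound exposure at 37 °C, detected by FRET substrate fluorescence.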
# [9] = target: Beta-2 adrenergic receptor (Homo sapiens) (UniProt P07550); test: Adrenergic beta2 receptor (ADRB2) small molecule antagonists, cell-based qHTS assay (AID 1963592); also: series mostly up to about 92 µM; nearly all actives have a fitted effect of over 50% in size
# Chain of Beta-2 adrenergic receptor (Homo sapiens) (P07550 whole entry, looked up): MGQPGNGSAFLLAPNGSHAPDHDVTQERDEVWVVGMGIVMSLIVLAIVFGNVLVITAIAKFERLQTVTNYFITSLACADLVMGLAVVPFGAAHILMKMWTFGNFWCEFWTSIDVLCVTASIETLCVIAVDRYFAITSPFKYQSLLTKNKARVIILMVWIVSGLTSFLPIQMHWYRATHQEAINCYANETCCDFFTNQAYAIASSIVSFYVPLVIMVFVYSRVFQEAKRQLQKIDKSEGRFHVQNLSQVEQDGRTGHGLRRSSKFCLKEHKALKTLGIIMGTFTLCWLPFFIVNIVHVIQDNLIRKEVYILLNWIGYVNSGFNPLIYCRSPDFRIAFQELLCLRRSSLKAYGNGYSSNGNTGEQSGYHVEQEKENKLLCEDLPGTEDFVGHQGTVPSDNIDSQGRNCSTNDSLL
# In short: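 Cells (CHO, stable ADRB2 overexpression) incubated 18-20hr at 37C; compounds added from DMSO; agonist mix (1nM isoproterenol, 100uM IBMX, 25uM Ro-20-1724) added; 0.5hr RT; d2-cAMP and anti-cAMP-cryptate added; 1hr RT; 665/615 nm read.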
# [10] = target: D(2) dopamine receptor (Homo sapiens) (UniProt P14416); test: Dopamine D2 receptor (DRD2) small molecule agonists, cell-based qHTS assay (AID 1963594); also: nearly all actives have a fitted effect of over 35% in size
# Chain of D(2) dopamine receptor (Homo sapiens) (P14416 whole entry, looked up): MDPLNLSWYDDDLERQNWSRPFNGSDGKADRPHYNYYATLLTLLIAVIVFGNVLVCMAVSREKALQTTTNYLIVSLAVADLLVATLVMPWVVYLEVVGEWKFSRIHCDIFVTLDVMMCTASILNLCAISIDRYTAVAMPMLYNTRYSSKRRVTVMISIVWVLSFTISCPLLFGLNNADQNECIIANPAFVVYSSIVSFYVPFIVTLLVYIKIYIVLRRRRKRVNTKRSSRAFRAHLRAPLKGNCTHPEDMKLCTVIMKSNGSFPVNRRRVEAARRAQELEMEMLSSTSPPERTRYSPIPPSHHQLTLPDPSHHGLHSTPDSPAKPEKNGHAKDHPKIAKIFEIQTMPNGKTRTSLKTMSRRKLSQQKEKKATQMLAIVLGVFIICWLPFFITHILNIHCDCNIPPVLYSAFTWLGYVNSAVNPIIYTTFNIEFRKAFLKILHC
# In short: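 cAMP accumulation in DRD2-HEK293 cells measured by HTRF after 1 h detection; compounds added 10 min before NKH477 (200nM […]) forskolin-analogue stimulation, 30 min at room temperature, with Ro20-1724 present at 0.1 mM final.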
# [11] = target: D(2) dopamine receptor (Homo sapiens) (UniProt P14416); test: Dopamine D2 receptor (DRD2) small molecule antagonists, cell-based qHTS assay (AID 1963595; active = well fitted inhibition curve with a large enough effect in the signal ratio in the repeat runs, with a control signal flat; the % refers to the signal ratio)
# In short: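 HTRF cAMP read-out at 665 and 620 nm emission (340 nm excitation). Antagonist mode: compounds were tested against 12 nM quinpirole in DRD2-HEK293 cells, with 200 nM NKH477 raising cAMP and 0.1 mM Ro20-1724 blocking its breakdown.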
# [12] = target: 5-hydroxytryptamine receptor 2A (Homo sapiens) (UniProt P28223); test: 5-hydroxytryptamine receptor 2A (HTR2A) small molecule antagonists, cell-based qHTS assay (AID 1963586); also: nearly all actives have a fitted effect of over 45% in size; also: potency is read from the fitted curve at half-maximal effect
# Chain of 5-hydroxytryptamine receptor 2A (Homo sapiens) (P28223 whole entry, looked up): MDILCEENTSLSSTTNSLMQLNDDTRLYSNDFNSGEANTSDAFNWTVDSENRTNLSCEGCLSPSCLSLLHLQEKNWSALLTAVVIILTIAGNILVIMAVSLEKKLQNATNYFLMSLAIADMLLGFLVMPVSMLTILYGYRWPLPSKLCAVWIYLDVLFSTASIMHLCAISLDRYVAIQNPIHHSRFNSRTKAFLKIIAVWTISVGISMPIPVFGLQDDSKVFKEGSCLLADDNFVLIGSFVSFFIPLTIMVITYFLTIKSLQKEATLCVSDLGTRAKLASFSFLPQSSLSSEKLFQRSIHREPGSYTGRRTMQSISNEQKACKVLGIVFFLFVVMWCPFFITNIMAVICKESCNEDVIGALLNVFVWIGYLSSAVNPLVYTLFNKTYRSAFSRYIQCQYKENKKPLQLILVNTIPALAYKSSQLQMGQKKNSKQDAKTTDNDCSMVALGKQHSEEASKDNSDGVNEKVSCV
# In short: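 Antagonist-mode intracellular calcium assay: DOI (4 nM) added after 5 min compound pre-incubation at room temperature to dye-loaded HTR2A-CHO cells. Fluorescence followed for 3 min, sampled every second.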
# [13] = target: 5-hydroxytryptamine receptor 2A (Homo sapiens) (UniProt P28223); test: 5-hydroxytryptamine receptor 2A (HTR2A) small molecule agonists, cell-based qHTS assay (AID 1963587); also: nearly all actives have a fitted effect of over 30% in size
# In short: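 Kinetic calcium-flux fluorescence (2 min, 1 sec intervals) after compound addition in agonist mode. HTR2A-CHO cells were cultured 18 h, then dye-loaded 1 h at 37 C.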
# [14] = target: Muscarinic acetylcholine receptor M1 (Homo sapiens) (UniProt P11229); test: Cholinergic receptor muscarinic 1 (CHRM1) small molecule antagonists, cell-based qHTS assay (AID 1963588); also: nearly all actives have a fitted effect of over 40% in size; also: potency is read from the fitted curve at half-maximal effect
# Chain of Muscarinic acetylcholine receptor M1 (Homo sapiens) (P11229 whole entry, looked up): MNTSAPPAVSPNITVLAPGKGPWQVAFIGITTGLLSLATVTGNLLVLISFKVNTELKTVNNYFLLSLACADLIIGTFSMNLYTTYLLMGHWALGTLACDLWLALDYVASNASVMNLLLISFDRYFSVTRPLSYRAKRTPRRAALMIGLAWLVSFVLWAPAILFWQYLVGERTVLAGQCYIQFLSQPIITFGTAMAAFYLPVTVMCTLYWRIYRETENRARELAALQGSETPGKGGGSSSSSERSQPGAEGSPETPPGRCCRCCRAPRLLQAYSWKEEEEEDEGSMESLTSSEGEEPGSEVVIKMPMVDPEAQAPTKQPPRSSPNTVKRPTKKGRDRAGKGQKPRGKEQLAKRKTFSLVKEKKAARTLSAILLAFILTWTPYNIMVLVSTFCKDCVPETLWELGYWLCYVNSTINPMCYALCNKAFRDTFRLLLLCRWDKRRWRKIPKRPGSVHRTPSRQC
# In short: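 CHRM1-CHO calcium-flux assay, antagonist mode. Cells were seeded 18 h, dye-loaded 1 h at 37 C and given compound for 5 min at RT, then acetylcholine was added at 50nM. FDSS fluorescence was read 3 min; 15 concentrations, three runs.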
# [15] = target: Muscarinic acetylcholine receptor M1 (Homo sapiens) (UniProt P11229); test: Cholinergic receptor muscarinic 1 (CHRM1) small molecule agonists, cell-based qHTS assay (AID 1963589); also: nearly all actives have a fitted effect of over 35% in size
# In short: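 Each compound was tested at 15 concentrations across three independent runs on dye-loaded CHO cells stably expressing human CHRM1, reading intracellular calcium fluorescence kinetically at 1 sec intervals.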
# [16] = p53 small molecule agonists, cell-based qHTS assay with human liver microsomes: qHTS cell viability counter screen (AID 1963579); also: nearly all actives have a fitted effect of over 45% in size; also: potency is read from the fitted curve at half-maximal effect
# In short: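 p53RE-bla cells, 4,000/well, dosed 5 hours after plating, with human liver microsomes (0.5 mg/mL final) plus NADPH (0.5 mg/mL final), 16 hours at 37 C. Viability read as CellTiter-Glo luminescence after 30 min at room temperature.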
# [17] = p53 small molecule agonists, cell-based qHTS assay with human liver microsomes (AID 1963577)
# In short: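 p53RE-bla cells, 4,000/well, compound added after 5 h, with human liver microsomes 0.5 mg/mL and NADPH 0.5 mg/mL final; 16 h at 37 C, then LiveBLAzer 2 h RT, fluorescence.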
# [18] = p53 small molecule agonists, cell-based qHTS assay with rat liver microsomes (AID 1963578)
# In short: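 p53RE-bla cells, 4,000/well, pre-incubated 5 h, then given compounds plus rat liver microsomes (0.5 mg/mL final) and NADPH (0.5 mg/mL final). Incubation 16 h at 37 C; beta-lactamase reporter read by LiveBLAzer fluorescence after 2 h at room temperature.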
# [19] = p53 small molecule agonists, cell-based qHTS assay (AID 1963582; active = well fitted activation curve with a large enough effect in the signal ratio in the repeat runs, not every such curve was filed as active; the % refers to the signal ratio)
# In short: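 Compounds are pin-transferred in DMSO onto p53RE-bla cells and incubated 16 h at 37 C. The B/G FRET beta-lactamase substrate is then applied for 2 h at RT and fluorescence recorded.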
# [20] = target: Beta-2 adrenergic receptor (Homo sapiens) (UniProt P07550); test: Adrenergic beta2 receptor (ADRB2) small molecule agonists, cell-based qHTS assay (AID 1963593);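 also: CHO cells stably overexpressing human ADRB2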
# In short: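 CHO cells stably over-expressing ADRB2 were plated overnight at 37C, then dosed with compounds plus a stimulation mix containing 100uM IBMX and 25uM Ro-20-1724 for 0.5hr at room temperature. cAMP was measured by HTRF competition, 1hr.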
SMILES,Potency [1],Potency [2],Potency [3],Potency [4],Potency [5],Potency [6],Potency [7],Potency [8],Potency [9],Potency [10],Potency [11],Potency [12],Potency [13],Potency [14],Potency [15],Potency [16],Potency [17],Potency [18],Potency [19],Potency [20]
CCc1oc2ccccc2c1C(=O)c1cc(Br)c(O)c(Br)c1,inactive,inactive,inactive,inactive,inactive,inactive,inactive,inactive,inactive,inactive,inactive,,,,,,,,,
COc1ccc(-c2nc3ccc(C4=NNC(=O)CC4C)cc3[nH]2)cc1 (configuration not stated),inactive,inactive,inactive,inactive,,,,,inactive,,inactive,0.23 µM (active),inactive,inactive,inactive,,,,,
O=C(O)c1nc(Cl)c(Cl)c(Cl)c1Cl,30.6 µM (active),inactive,inactive,inactive,,inactive,,,inactive,inactive,inactive,inactive,inactive,inactive,inactive,inactive,,,,
CC(=O)Oc1ccc([N+](=O)[O-])cc1CCl,27.3 µM (active),inactive,inactive,,inactive,inactive,inactive,inactive,,inactive,,inactive,inactive,inactive,inactive,inactive,inactive,inactive,inactive,inactive
Nc1cc(Cl)c([N+](=O)[O-])cc1O,inactive,inactive,inactive,,inactive,inactive,inactive,inactive,inactive,inactive,inactive,inactive,inactive,inactive,inactive,inactive,inactive,inactive,inactive,
C=CC(=C)CCCC(C)(C)OC(C)=O,inactive,inactive,inactive,inactive,inactive,inactive,inactive,,inactive,inactive,inactive,inactive,inactive,inactive,inactive,,,,,inactive
CC(=O)O[C@@]12CO[C@@H]1C[C@H](O)[C@@]1(C)C(=O)[C@H](O)C3=C(C)[C@@H](OC(=O)[C@H](O)[C@@H](NC(=O)OC(C)(C)C)c4ccccc4)C[C@@](O)([C@@H](OC(=O)c4ccccc4)[C@H]21)C3(C)C,inactive,inactive,inactive,inactive,,,,,,inactive,inactive,,,,,,,,,
CC(C)CCCCCCCOC(=O)c1ccc(C(=O)OCCCCCCCC(C)C)c(C(=O)OCCCCCCCC(C)C)c1,24 µM (active),inactive,inactive,,,inactive,inactive,inactive,inactive,inactive,inactive,inactive,inactive,inactive,inactive,16 µM (active),inactive,inactive,inactive,
OCCN1CCOCC1,inactive,inactive,inactive,inactive,,inactive,inactive,inactive,inactive,inactive,inactive,inactive,inactive,inactive,inactive,inactive,,,,
NC(N)=NN=C(/C=C/c1ccc([N+](=O)[O-])o1)/C=C/c1ccc([N+](=O)[O-])o1,6.68 µM (active),inactive,inactive,inactive,inactive,17.8 µM (active),,29.8 µM (active),inactive,inactive,inactive,inactive,inactive,inactive,inactive,,,,,
CC1CCCCN1CCCOC(=O)c1ccc(OC2CCCCC2)cc1 (configuration not stated),inactive,inactive,inactive,,inactive,inactive,,inactive,inactive,inactive,inactive,,,0.365 µM (active),inactive,inactive,inactive,inactive,,
CCCCCCCCOC(=O)c1ccc(O)cc1,inactive,inactive,inactive,inactive,,,inactive,,inactive,inactive,inactive,inactive,,inactive,inactive,45.8 µM (active),,,,
COc1cc(NC(C)CCCN)c2ncccc2c1 (configuration not stated),11.9 µM (active),inactive,inactive,,inactive,inactive,inactive,inactive,inactive,,inactive,,,,,inactive,inactive,inactive,inactive,
C#Cc1cccc(Nc2ncnc3cc(OCCOC)c(OCCOC)cc23)c1,inactive,inactive,inactive,inactive,inactive,inactive,,,inactive,inactive,inactive,,inactive,inactive,inactive,,,,,inactive
C=CCOC(=O)COCCC(C)C,inactive,inactive,inactive,inactive,,inactive,inactive,inactive,inactive,inactive,inactive,,inactive,inactive,inactive,inactive,,,,
